From PMC7862700, “An all-to-all approach to the identification of sequence-specific readers for epigenetic DNA modifications on cytosine”

Experiments:
Assay in all cases: DAPPL (digital affinity profiling via proximity ligation, sequencing); 10 mM Tris-HCl pH 7.5, 50 mM NaCl, 1 mM DTT, 4% glycerol, room temperature, 30 min; GST-TFs on glutathione beads, 16-mer random dsDNA library, 0.1% formaldehyde crosslink after washing; high values mean tight binding
Conditions in all cases: protein: recombinant; tags: N-terminal GST; dsDNA, one strand shown
[1] = target: T1, ERF (Homo sapiens, UniProt P50548 1-548)
T1 sequence: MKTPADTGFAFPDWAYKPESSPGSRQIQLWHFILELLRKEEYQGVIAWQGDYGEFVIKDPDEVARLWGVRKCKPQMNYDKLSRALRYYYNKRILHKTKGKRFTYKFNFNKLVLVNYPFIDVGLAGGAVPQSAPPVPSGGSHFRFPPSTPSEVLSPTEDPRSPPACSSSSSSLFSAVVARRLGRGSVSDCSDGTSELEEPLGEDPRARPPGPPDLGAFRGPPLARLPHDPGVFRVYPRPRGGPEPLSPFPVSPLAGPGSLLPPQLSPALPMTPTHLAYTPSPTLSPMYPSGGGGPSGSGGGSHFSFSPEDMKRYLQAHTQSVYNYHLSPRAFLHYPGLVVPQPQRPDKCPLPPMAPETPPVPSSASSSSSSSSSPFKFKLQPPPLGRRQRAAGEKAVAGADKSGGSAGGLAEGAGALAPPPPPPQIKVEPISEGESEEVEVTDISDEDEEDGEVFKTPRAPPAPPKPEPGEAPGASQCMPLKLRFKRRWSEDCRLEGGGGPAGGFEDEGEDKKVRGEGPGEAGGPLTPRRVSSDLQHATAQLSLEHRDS
Outline: (§1)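 GST fusions of human transcription factors were expressed in yeast and captured with glutathione beads. Once given DNA barcodes and pooled alongside a tag-only sample, they were incubated for 30 min at room temperature with 200 nmole of a random double-stranded 16-mer DNA library in Tris/NaCl/DTT/glycerol buffer, then washed, crosslinked (0.1% formaldehyde), proximity-ligated, PCR-amplified and sequenced on an Illumina NextSeq500. The binding signal of each hexamer is its read frequency for a factor divided by its frequency for the tag-only sample.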

[2] = target: T2, ETV3L (Homo sapiens, UniProt Q6ZN32 1-361)
T2 sequence: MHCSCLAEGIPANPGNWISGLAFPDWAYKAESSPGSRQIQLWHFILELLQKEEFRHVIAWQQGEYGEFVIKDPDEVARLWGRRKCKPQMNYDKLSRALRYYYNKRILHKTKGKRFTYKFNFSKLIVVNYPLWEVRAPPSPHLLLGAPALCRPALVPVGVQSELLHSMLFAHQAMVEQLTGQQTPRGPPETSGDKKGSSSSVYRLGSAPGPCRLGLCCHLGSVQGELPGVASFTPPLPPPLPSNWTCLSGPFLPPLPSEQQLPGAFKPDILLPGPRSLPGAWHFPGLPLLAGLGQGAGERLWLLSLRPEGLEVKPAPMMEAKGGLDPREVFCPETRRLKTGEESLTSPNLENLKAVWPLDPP
Outline: as §1

[3] = target: T3, ETS2 (Homo sapiens, UniProt P15036 1-469)
T3 sequence: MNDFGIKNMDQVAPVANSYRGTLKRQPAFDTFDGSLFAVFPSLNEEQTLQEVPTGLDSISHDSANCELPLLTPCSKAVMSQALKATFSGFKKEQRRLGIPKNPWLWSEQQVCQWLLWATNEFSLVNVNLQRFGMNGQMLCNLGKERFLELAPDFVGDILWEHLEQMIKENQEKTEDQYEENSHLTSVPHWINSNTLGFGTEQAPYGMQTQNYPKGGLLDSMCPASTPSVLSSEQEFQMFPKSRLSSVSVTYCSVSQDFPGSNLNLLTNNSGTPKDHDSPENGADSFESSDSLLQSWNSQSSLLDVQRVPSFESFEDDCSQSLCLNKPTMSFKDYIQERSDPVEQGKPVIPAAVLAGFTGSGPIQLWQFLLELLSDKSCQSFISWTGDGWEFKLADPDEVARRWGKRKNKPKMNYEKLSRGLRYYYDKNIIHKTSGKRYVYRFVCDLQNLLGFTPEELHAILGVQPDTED
Outline: as §1

[4] = target: T4, SPDEF (Homo sapiens, UniProt O95238 1-335)
T4 sequence: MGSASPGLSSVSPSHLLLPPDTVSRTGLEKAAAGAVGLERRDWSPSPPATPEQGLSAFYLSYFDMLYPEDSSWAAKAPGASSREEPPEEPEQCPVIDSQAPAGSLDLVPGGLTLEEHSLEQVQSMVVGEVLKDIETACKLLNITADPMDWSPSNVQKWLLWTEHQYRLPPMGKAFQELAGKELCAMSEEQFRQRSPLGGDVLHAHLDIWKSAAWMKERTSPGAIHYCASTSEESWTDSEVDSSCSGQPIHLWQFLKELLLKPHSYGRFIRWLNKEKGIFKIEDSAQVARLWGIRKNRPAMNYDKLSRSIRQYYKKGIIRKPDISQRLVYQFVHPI
Outline: as §1

[5] = target: T5, ETV7 (Homo sapiens, UniProt Q9Y603 1-341)
T5 sequence: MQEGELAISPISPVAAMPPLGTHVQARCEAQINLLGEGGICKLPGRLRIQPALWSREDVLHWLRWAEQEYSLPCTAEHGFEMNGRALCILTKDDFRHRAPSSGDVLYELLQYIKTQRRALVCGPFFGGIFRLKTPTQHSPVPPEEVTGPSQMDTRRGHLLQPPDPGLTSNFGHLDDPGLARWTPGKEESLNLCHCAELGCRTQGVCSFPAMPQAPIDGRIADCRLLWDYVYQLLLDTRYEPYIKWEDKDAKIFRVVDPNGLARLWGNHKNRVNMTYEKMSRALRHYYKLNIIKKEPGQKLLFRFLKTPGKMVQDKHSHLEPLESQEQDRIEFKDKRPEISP
Outline: as §1

[6] = target: T6, ELF5 (Homo sapiens, UniProt Q9UKW6-2 1-255)
T6 sequence: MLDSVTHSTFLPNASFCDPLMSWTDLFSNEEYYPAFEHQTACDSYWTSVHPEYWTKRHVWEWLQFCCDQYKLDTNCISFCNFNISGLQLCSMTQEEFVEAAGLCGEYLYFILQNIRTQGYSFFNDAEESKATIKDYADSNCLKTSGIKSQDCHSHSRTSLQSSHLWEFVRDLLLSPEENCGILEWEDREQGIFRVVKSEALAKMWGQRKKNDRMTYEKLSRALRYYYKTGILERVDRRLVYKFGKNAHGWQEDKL
Outline: as §1

[7] = target: T7, ETV3 (Homo sapiens, UniProt P41162-2 1-143)
T7 sequence: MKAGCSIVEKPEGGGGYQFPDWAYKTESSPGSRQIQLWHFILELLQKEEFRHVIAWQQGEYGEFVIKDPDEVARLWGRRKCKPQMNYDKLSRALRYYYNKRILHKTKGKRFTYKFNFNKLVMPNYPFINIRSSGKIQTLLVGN
Outline: as §1

[8] = target: ETV6 (Homo sapiens, UniProt P41212 1-452)
Outline: as §1

Chain of ETV6 (P41212 whole entry): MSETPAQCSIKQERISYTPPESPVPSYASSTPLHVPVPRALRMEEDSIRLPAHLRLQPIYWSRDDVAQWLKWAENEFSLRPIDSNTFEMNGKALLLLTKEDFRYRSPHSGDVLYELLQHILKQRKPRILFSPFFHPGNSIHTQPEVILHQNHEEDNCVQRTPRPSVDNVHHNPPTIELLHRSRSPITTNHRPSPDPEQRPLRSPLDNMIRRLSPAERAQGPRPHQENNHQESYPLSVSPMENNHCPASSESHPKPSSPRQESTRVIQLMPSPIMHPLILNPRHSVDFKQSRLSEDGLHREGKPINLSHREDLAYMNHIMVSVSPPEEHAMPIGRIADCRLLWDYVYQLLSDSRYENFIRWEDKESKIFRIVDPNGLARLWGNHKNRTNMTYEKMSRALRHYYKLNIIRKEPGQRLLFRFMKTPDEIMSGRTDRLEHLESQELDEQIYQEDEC

Sequence | binding signal [1] | binding signal [2] | binding signal [3] | binding signal [4] | binding signal [5] | binding signal [6] | binding signal [7] | binding signal [8]
GGTCCC | 1.18 fold enrichment (6-mer frequency, TF over GST control) | 1.25 fold enrichment (6-mer frequency, TF over GST control) | 1.12 fold enrichment (6-mer frequency, TF over GST control) | 1.29 fold enrichment (6-mer frequency, TF over GST control) | 1.15 fold enrichment (6-mer frequency, TF over GST control) | 1.13 fold enrichment (6-mer frequency, TF over GST control) | 1.2 fold enrichment (6-mer frequency, TF over GST control) | 1.09 fold enrichment (6-mer frequency, TF over GST control)
CTGGGT | 1.07 fold enrichment (6-mer frequency, TF over GST control) | 1.18 fold enrichment (6-mer frequency, TF over GST control) | 1.09 fold enrichment (6-mer frequency, TF over GST control) | 1.08 fold enrichment (6-mer frequency, TF over GST control) | 1.1 fold enrichment (6-mer frequency, TF over GST control) | 1.07 fold enrichment (6-mer frequency, TF over GST control) | 1.07 fold enrichment (6-mer frequency, TF over GST control) | 1.09 fold enrichment (6-mer frequency, TF over GST control)
GGATGT | 1.41 fold enrichment (6-mer frequency, TF over GST control) | 1.63 fold enrichment (6-mer frequency, TF over GST control) | 1.72 fold enrichment (6-mer frequency, TF over GST control) | 3.07 fold enrichment (6-mer frequency, TF over GST control) | 1.45 fold enrichment (6-mer frequency, TF over GST control) | 1.87 fold enrichment (6-mer frequency, TF over GST control) | 1.78 fold enrichment (6-mer frequency, TF over GST control) | 1.66 fold enrichment (6-mer frequency, TF over GST control)
ATTAGG | 1.26 fold enrichment (6-mer frequency, TF over GST control) | 1.12 fold enrichment (6-mer frequency, TF over GST control) | 1.06 fold enrichment (6-mer frequency, TF over GST control) | 1.11 fold enrichment (6-mer frequency, TF over GST control) | 1.15 fold enrichment (6-mer frequency, TF over GST control) | 1.12 fold enrichment (6-mer frequency, TF over GST control) | 1.06 fold enrichment (6-mer frequency, TF over GST control) | 1.09 fold enrichment (6-mer frequency, TF over GST control)
CATCCG | 1.86 fold enrichment (6-mer frequency, TF over GST control) | 2.11 fold enrichment (6-mer frequency, TF over GST control) | 2.16 fold enrichment (6-mer frequency, TF over GST control) | 3.63 fold enrichment (6-mer frequency, TF over GST control) | 1.96 fold enrichment (6-mer frequency, TF over GST control) | 2.53 fold enrichment (6-mer frequency, TF over GST control) | 2.43 fold enrichment (6-mer frequency, TF over GST control) | 2.03 fold enrichment (6-mer frequency, TF over GST control)
GACCTG | 1.13 fold enrichment (6-mer frequency, TF over GST control) | 1.33 fold enrichment (6-mer frequency, TF over GST control) | 1.19 fold enrichment (6-mer frequency, TF over GST control) | 1.12 fold enrichment (6-mer frequency, TF over GST control) | 1.17 fold enrichment (6-mer frequency, TF over GST control) | 1.21 fold enrichment (6-mer frequency, TF over GST control) | 1.17 fold enrichment (6-mer frequency, TF over GST control) | 1.14 fold enrichment (6-mer frequency, TF over GST control)
ATGTGG | 1.15 fold enrichment (6-mer frequency, TF over GST control) | 1.16 fold enrichment (6-mer frequency, TF over GST control) | 1.18 fold enrichment (6-mer frequency, TF over GST control) | 1.05 fold enrichment (6-mer frequency, TF over GST control) | 1.08 fold enrichment (6-mer frequency, TF over GST control) | 1.15 fold enrichment (6-mer frequency, TF over GST control) | 1.19 fold enrichment (6-mer frequency, TF over GST control) | 1.2 fold enrichment (6-mer frequency, TF over GST control)
TTATAA | 1.15 fold enrichment (6-mer frequency, TF over GST control) | 1.19 fold enrichment (6-mer frequency, TF over GST control) | 1.2 fold enrichment (6-mer frequency, TF over GST control) | 1.17 fold enrichment (6-mer frequency, TF over GST control) | 1.21 fold enrichment (6-mer frequency, TF over GST control) | 1.19 fold enrichment (6-mer frequency, TF over GST control) | 1.16 fold enrichment (6-mer frequency, TF over GST control) | 1.19 fold enrichment (6-mer frequency, TF over GST control)
TGGCAG | 1.11 fold enrichment (6-mer frequency, TF over GST control) | 1.12 fold enrichment (6-mer frequency, TF over GST control) | 1.05 fold enrichment (6-mer frequency, TF over GST control) | 1.05 fold enrichment (6-mer frequency, TF over GST control) | 1.04 fold enrichment (6-mer frequency, TF over GST control) | 1.09 fold enrichment (6-mer frequency, TF over GST control) | 1.16 fold enrichment (6-mer frequency, TF over GST control) | 1.09 fold enrichment (6-mer frequency, TF over GST control)
TCCCCA | 1.32 fold enrichment (6-mer frequency, TF over GST control) | 1.41 fold enrichment (6-mer frequency, TF over GST control) | 1.38 fold enrichment (6-mer frequency, TF over GST control) | 1.3 fold enrichment (6-mer frequency, TF over GST control) | 1.12 fold enrichment (6-mer frequency, TF over GST control) | 1.46 fold enrichment (6-mer frequency, TF over GST control) | 1.36 fold enrichment (6-mer frequency, TF over GST control) | 1.26 fold enrichment (6-mer frequency, TF over GST control)
TGTCCC | 1.26 fold enrichment (6-mer frequency, TF over GST control) | 1.18 fold enrichment (6-mer frequency, TF over GST control) | 1.41 fold enrichment (6-mer frequency, TF over GST control) | 1.34 fold enrichment (6-mer frequency, TF over GST control) | 1.46 fold enrichment (6-mer frequency, TF over GST control) | 1.44 fold enrichment (6-mer frequency, TF over GST control) | 1.2 fold enrichment (6-mer frequency, TF over GST control) | 1.28 fold enrichment (6-mer frequency, TF over GST control)
TAATGT | 1.06 fold enrichment (6-mer frequency, TF over GST control) | 1.11 fold enrichment (6-mer frequency, TF over GST control) | 1.09 fold enrichment (6-mer frequency, TF over GST control) | 1.12 fold enrichment (6-mer frequency, TF over GST control) | 1.19 fold enrichment (6-mer frequency, TF over GST control) | 1.07 fold enrichment (6-mer frequency, TF over GST control) | 1.05 fold enrichment (6-mer frequency, TF over GST control) | 1.09 fold enrichment (6-mer frequency, TF over GST control)
CGCTCT | 1.3 fold enrichment (6-mer frequency, TF over GST control) | 1.37 fold enrichment (6-mer frequency, TF over GST control) | 1.31 fold enrichment (6-mer frequency, TF over GST control) | 1.25 fold enrichment (6-mer frequency, TF over GST control) | 1.18 fold enrichment (6-mer frequency, TF over GST control) | 1.24 fold enrichment (6-mer frequency, TF over GST control) | 1.25 fold enrichment (6-mer frequency, TF over GST control) | 1.26 fold enrichment (6-mer frequency, TF over GST control)
CTGCCA | 1.18 fold enrichment (6-mer frequency, TF over GST control) | 1.25 fold enrichment (6-mer frequency, TF over GST control) | 1.18 fold enrichment (6-mer frequency, TF over GST control) | 1.15 fold enrichment (6-mer frequency, TF over GST control) | 1.08 fold enrichment (6-mer frequency, TF over GST control) | 1.2 fold enrichment (6-mer frequency, TF over GST control) | 1.09 fold enrichment (6-mer frequency, TF over GST control) | 1.14 fold enrichment (6-mer frequency, TF over GST control)
TGTAAA | 1.23 fold enrichment (6-mer frequency, TF over GST control) | 1.22 fold enrichment (6-mer frequency, TF over GST control) | 1.24 fold enrichment (6-mer frequency, TF over GST control) | 1.16 fold enrichment (6-mer frequency, TF over GST control) | 1.13 fold enrichment (6-mer frequency, TF over GST control) | 1.1 fold enrichment (6-mer frequency, TF over GST control) | 1.2 fold enrichment (6-mer frequency, TF over GST control) | 1.03 fold enrichment (6-mer frequency, TF over GST control)
